Test results published in PubChem BioAssay (NCI).
About 83,000 compounds went through this panel and 20% of them were active in at least one assay; those are over-represented in the sample as a whole.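 For each line, cells grew in 96-well plates with the test compound present at a single concentration for 48 hours.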 Unmarked numbers belong to inactive results. Calls of active or inactive are those of the source. How the source made its calls: active means growth percent below 10; inactive means the rest.

Tests used:
Experiment in all cases: NCI-60 one-dose screen, 48 h (100 = growth as untreated, 0 = no growth, -100 = all killed)
Details in all cases: 10 µM unless noted
RPMI-8226 leukemia = tested on: RPMI-8226 leukemia
OVCAR-8 ovarian = tested on: OVCAR-8 ovarian
OVCAR-5 ovarian = tested on: OVCAR-5 ovarian
OVCAR-4 ovarian = tested on: OVCAR-4 ovarian
SK-OV-3 ovarian = tested on: SK-OV-3 ovarian
IGROV1 ovarian = tested on: IGROV1 ovarian
HS 578T breast = tested on: HS 578T breast
NCI/ADR-RES ovarian = tested on: NCI/ADR-RES ovarian
T-47D breast = tested on: T-47D breast
OVCAR-3 ovarian = tested on: OVCAR-3 ovarian

SMILES	growth (RPMI-8226 leukemia)	growth (OVCAR-8 ovarian)	growth (OVCAR-5 ovarian)	growth (OVCAR-4 ovarian)	growth (SK-OV-3 ovarian)	growth (IGROV1 ovarian)	growth (HS 578T breast)	growth (NCI/ADR-RES ovarian)	growth (T-47D breast)	growth (OVCAR-3 ovarian)
COc1cc(C(=O)O/N=C(\N)Cc2cccc3ccccc23)cc(OC)c1OC	-36.4% (active)	1.62% (active)	48%	66.8%	69.2%	46.9%	26%	59.8%	-73.1% (active)	
COc1ccc2sc(N(Cc3cccnc3)C(=O)c3ccc(C#N)cc3)nc2c1	64.4%	80.7%	96.7%	105%	106%	98.1%	85.1%	85.4%	78.3%	
O=C(NC1CCCCC1)C(c1cccs1)N(CCc1ccccc1)C(=O)c1ccco1 (configuration not stated)	79.7%	88.2%	87.1%	95.9%	89.6%		93.8%	94.3%	85.1%	96.6%
COc1cc(/C=C2\CN(S(=O)(=O)c3ccccc3)C/C(=C\c3cc(CN4CCCC4)c(O)c(OC)c3)C2=O)cc(CN2CCCC2)c1O	-13.3% (active)	19.2%	-9.14% (active)	34.8%		-27.6% (active)	33.6%	92.7%	32.3%	11.1%
Nc1ncnc(N)c1NC(=O)c1ccc(OCc2ccccc2)cc1	105%	102%	106%	107%	102%		103%	113%	96%	110%
N#C/C(=C\c1c(-c2ccccc2)[nH]c2ccccc12)C(=O)c1ccccc1	-0.917% (active)	46.9%	70.5%	68.9%	57.4%		16%	6.15% (active)	39%	-7.05% (active)
CC1=NCC2NC(=O)NC(C)=C12 (configuration not stated)	100%	105%	97.4%	106%		97%	93.6%	106%	113%	105%
CC(C)Cn1c2c(c(=S)[nH]c1=O)CCC2	99.2%	101%	99.5%	101%		103%	102%	106%	111%	111%
CN1C(=O)N(C)C2Nn3c(s/c(=C\c4ccc(Cl)cc4Cl)c3=O)=NC21 (configuration not stated)	80.2%	69.3%	63.5%	67.6%		60.5%	66.9%	35.6%	69.7%	30.7%
COc1cc(C2C3=C(COC3=O)N(CCO)c3cc4c(cc32)OCCO4)cc(OC)c1O (configuration not stated)	32.4%	27.4%	87.4%	40.3%	24.5%		21.9%	82.9%	33.4%	-31% (active)
O=c1oc2ccc(-c3ccc(F)cc3F)cc2c(=O)n1-c1ccc(Cl)c(C(F)(F)F)c1	3.09% (active)	8.57% (active)	74.8%	21.6%	-9.2% (active)			6.43% (active)	-11% (active)	7.34% (active)
O=C(Cn1cc(COc2ncnc3c2cnn3-c2ccccc2)nn1)Nc1cccc2ccccc12	93.7%	87.9%	98.4%	76.9%		102%	85.1%	94.8%	87.1%	109%
COc1cc(/C=C/C(=O)c2ccc(Cl)cc2)cc(CN2CCCCC2)c1O	50.9%	89.3%	99.7%	76.7%		90.5%	85.4%	88.5%	79.3%	93.8%
CNCCNc1nc2ccccc2c2c(=O)c3cccc(OC)c3sc12	-31.4% (active)	23.7%	47.3%	22.8%		29.7%	40.8%	37.5%	54.4%	29.4%
O=C(Nc1ccc(I)cc1F)c1cc(Br)ccc1O	-18.9% (active)	7.13% (active)	23.7%	12.4%	-4.76% (active)		-3.47% (active)	7.79% (active)	-9.09% (active)	8.04% (active)
CCCCN1CCN(c2ccc3nc(-c4ccc5nc(-c6ccc(OCC)cc6)[nH]c5c4)[nH]c3c2)CC1	-25.3% (active)	70.1%	135%	55.2%		71.9%	74.4%	87.8%	59.7%	-18% (active)
COc1ccc(C2=C(c3cccc(OC)c3)C(=O)c3ccc(C)nc3C2=O)cc1	47.2%	42.3%	104%	-95.8% (active)		43%	52.5%	17.1%	-41.4% (active)	7.59% (active)
O=C(Cc1ccccc1)NC(c1ccc(Cl)cc1)c1c(O)ccc2ccccc12 (configuration not stated)	-20.8% (active)	5.43% (active)	45.7%	21.7%	36.1%		54.1%	9.15% (active)	10.8%	-22.9% (active)
Nc1nc(Nc2cccc(F)c2)nc2ccccc12	0.232% (active)	55.9%	54.1%	40.4%	72.7%		63.9%	38.1%	41.5%	50.6%
COc1cc2nc(NC3CCCC3)nc(NC3CCN(C(C)C)CC3)c2cc1OC	-10.7% (active)	89.7%	107%	69%		82%	79.6%	101%	17.4%	89.4%
O=C(c1nc2ccccc2[nH]1)C1C(c2ccc(F)cc2)C2CC3CCCCC3N2[C@@]12C(=O)Nc1ccc(Cl)cc12 (some centres not stated)	13.9%	61.2%	61.8%	31.5%		42.8%	69.2%	51%	37.4%	50.1%
Cc1ccc(N=NC2C(=O)N(c3ccc(Cl)cc3)N(c3ccc(Cl)cc3)C2=O)cc1	78.1%	98.2%	99.8%	102%		95.8%	102%	98.9%	83.2%	93.3%
Cc1nn(-c2nc3ccccc3[nH]2)c2c1C(c1ccc(OCC(N)=O)cc1)CC(=O)N2 (configuration not stated)	126%	107%	102%	108%	106%			109%	90.8%	111%
Cc1ccc2cccc(Oc3ccc(Nc4ncnc5onc(-c6ccccc6)c45)cc3)c2n1	111%	91%	94.6%	71.9%		77.2%	89.4%	87.3%	65.2%	93.8%
CC1(O)COCCCCOc2c(CN)cccc2NC(=O)c2nc(cnc2N)-c2ccc(cc2)S(=O)(=O)C(C)(C)C1 (configuration not stated)	-36.8% (active)	-22.8% (active)	3.73% (active)	-70.2% (active)		-57.3% (active)	-53.2% (active)	48.5%	-19.8% (active)	-77.2% (active)
COC(=O)/C(=C\c1c(C)[nH]c2ccccc12)S(=O)(=O)c1ccccc1	-45.8% (active)	4.29% (active)	33.6%	53%	22.6%		-29.7% (active)	4.6% (active)	17.8%	
N#CC(C#N)=Cc1c(-c2ccccc2)[nH]c2ccccc12	-24.8% (active)	32.4%	75.3%	65.7%	25.3%		-1.19% (active)	16.2%	38.6%	-27.5% (active)
CCOC(=O)c1ccc(N=Cc2sc(=O)[nH]c2O)cc1	101%	92.1%	102%	100%	91.6%		88.1%	96.8%	92.3%	103%
N#Cc1c(N)nc2c(c1N)C(c1ccc(F)cc1)c1ccc(N)cc1O2 (configuration not stated)	103%	97.5%	99.1%	96.7%	119%		95.6%	107%	92.3%	118%
O=c1oc2ccc(Br)cc2c(=O)n1-c1ccc(Br)cc1F	-13.8% (active)	12.3%	18.8%	10.4%		9.59% (active)	-5.29% (active)	2.87% (active)	-1.51% (active)	8.18% (active)
